“And” between values parts separate entries of the source, which are not always exact repeats. Equal entries are not always repeated. Results filed as inconclusive are left out. Where a structure was tested more than once in an assay, its records may differ in their call. The source made the active and inactive calls. The calls were made as follows, unless noted: active = hit-call score of the fitted dose curve at least 0.9, where 1 is the maximum; inconclusive = response in the unintended direction; inactive = score below 0.9.

Read-out in test [1]: UDP glucuronosyltransferase (UGT1A6), UGT1A6 (gene 54578)
In words: LTEA_HepaRG_UGT1A6: Life Technologies and Expression Analysis (LTEA) Assay for UDP glucuronosyltransferase (UGT1A6) using HepaRG (AID 2283539; active = hit-call score of the fitted dose curve at least 0.9, where 1 is the maximum; inactive = score below 0.9). Conditions: mRNA level, 48 h; actives raise or lower the signal. The gist of the method: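 Endpoint is UGT1A6 transcript induction or loss in a human liver cell line, quantified by TaqMan qRT-PCR 48 h after dosing. Concentrations ran from 100 uM downward in half-log steps in 0.5% DMSO; activity was fitted in both directions versus vehicle.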

Read-out in test [2]: X-box binding protein 1 (XBP1), XBP1 (gene 7494)
In words: LTEA_HepaRG_XBP1: Life Technologies and Expression Analysis (LTEA) Assay for X-box binding protein 1 (XBP1) using HepaRG (AID 2283540; active = hit-call score of the fitted dose curve at least 0.9, where 1 is the maximum; inactive = score below 0.9). Conditions: mRNA level, 48 h; actives raise or lower the signal. The method, boiled down:
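Human HepaRG monolayers receive test chemical for 48 h across an eight-point half-log series starting at 100 uM. XBP1 mRNA gain or loss is scored against DMSO by qRT-PCR.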

The nature of test [3]: LTEA_HepaRG_LDH_cytotoxicity: Cytotoxicity Assessment in the Life Technologies and Expression Analysis (LTEA) Assay (AID 2283563).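 As to AC50: LDH activity released into spent culture medium as a marker of cell death.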 The gist of the method: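 Human HepaRG hepatic cells are treated with test chemicals for 48 h at up to 100 uM in 0.5% DMSO. Cytotoxicity is scored from medium LDH against the vehicle control.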
The nature of test [4]: ATG_XTT_Cytotoxicity: Cytotoxicity Assessment in the Attagene TRANS-FACTORIAL HepG2 Assay (AID 2283584). The method, boiled down:
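Transfect HepG2 with GAL4-UAS reporter units, dose compound, incubate 24 h, then measure viable cell number by XTT. Fit concentration response against DMSO baseline.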

The nature of test [5]: TOX21_p53_BLA_p2_viability: Viability Assessment in the Tox21 HCT-116 p53 Agonism Beta-lactamase Assay, Phase 2 (AID 2283591).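 Also: actives lower the ATP signal meaning cytotoxicity.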 The gist of the method:
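HCT116 p53-bla cells, 4000/well, dosed after 5 h plating (217-fold dilution of DMSO stocks) and incubated 16 h at 37C. Viability taken as cellular ATP by CellTiter-Glo luminescence after 30 min RT; signal loss marks cytotoxicity.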

Test [6] concerns the target Cellular tumor antigen p53 (Homo sapiens) (UniProt P04637). In words: TOX21_p53_BLA_p2_ratio: Tox21 HCT-116 p53 Agonism Beta-lactamase Assay, Ratio, Phase 2 (AID 2283592). The gist of the method: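 An inducible beta-lactamase reporter in HCT116 cells signals p53 pathway activation. After 16 h chemical exposure at 37C, cells load CCF4-AM substrate for 2 h at room temperature; activity is the cleaved/uncleaved emission ratio relative to DMSO.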

A short description of test [7]: TOX21_p53_BLA_p3_viability: Viability Assessment in the Tox21 HCT-116 p53 Agonism Beta-lactamase Assay, Phase 3 (AID 2283593).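 Also: cells exposed to compound for 16 h before reading.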 The gist of the method:
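HCT116 cells, 4000/well, dosed 5 h after plating by pin transfer (217-fold dilution from DMSO stock) and incubated 16 h at 37C, 5% CO2. Viability read as ATP luminescence with CellTiter-Glo after 30 min at room temperature.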

The target of test [8] is Cellular tumor antigen p53 (Homo sapiens) (UniProt P04637). The test is described as follows: TOX21_p53_BLA_p3_ratio: Tox21 HCT-116 p53 Agonism Beta-lactamase Assay, Ratio, Phase 3 (AID 2283596). The method, boiled down: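 HCT116 p53-bla cells (4000/well) given compound in DMSO (217-fold dilution) after 5 h, incubated 16 h at 37C. CCF4-AM substrate 2 h at room temperature; 460/530 nm emission ratio, gain fitted against DMSO.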

Test [9] is described as follows: TOX21_p53_BLA_p4_viability: Viability Assessment in the Tox21 HCT-116 p53 Agonism Beta-lactamase Assay, Phase 4 (AID 2283597).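 Also: hits lower the luminescence signal meaning cytotoxicity.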 The gist of the method: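 Compound exposure of HCT116 cells lasts 16 h at 37C, 5% CO2, with DMSO stocks diluted 217-fold. Cellular ATP is then quantified by CellTiter-Glo luminescence after 30 min at room temperature.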
The target of test [10] is Cellular tumor antigen p53 (Homo sapiens) (UniProt P04637). In words: TOX21_p53_BLA_p5_ratio: Tox21 HCT-116 p53 Agonism Beta-lactamase Assay, Ratio, Phase 5 (AID 2283599). The gist of the method: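 HCT-116 p53-bla cells (4000/well) plated 5 h, dosed with compound (217-fold DMSO dilution) for 16 h at 37 C; CCF4-AM substrate 2 h at room temperature. Activity is the 460/530 nm emission ratio (405 nm excitation), fitted in gain-of-signal direction versus DMSO.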

Test [11] in a line: TOX21_p53_BLA_p5_viability: Viability Assessment in the Tox21 HCT-116 p53 Agonism Beta-lactamase Assay, Phase 5 (AID 2283600). The method, boiled down:
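Counter-readout for cytotoxicity: ATP-dependent luminescence from CellTiter-Glo, read in the beta-lactamase wells after 30 min at RT, following a 16 h compound exposure at 37C.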

For test [12], the target named is Cellular tumor antigen p53 (Homo sapiens) (UniProt P04637). In words: TOX21_p53_BLA_p4_ratio: Tox21 HCT-116 p53 Agonism Beta-lactamase Assay, Ratio, Phase 4 (AID 2283601). The gist of the method: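 HCT-116 p53 beta-lactamase reporter cells (4000/well) preincubated 5 h, then compound (217-fold dilution of DMSO stock) for 16 h at 37C. CCF4-AM substrate added 2 h at room temperature; 460/530 nm emission ratio fitted upward versus DMSO.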

Test [13] is described as follows: Tanguay_ZF_120hpf_MORT_legacy: (Legacy) Oregon State University Tanguay Lab 120 Hour Post-fertilization zebrafish Assay for Mortality (AID 2283633).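 As to AC50: fitted as increase in binary mortality versus DMSO negative control.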 The method, boiled down:
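Mortality endpoint from a multiplexed whole-embryo zebrafish screen. Dechorionated wild-type embryos received compound at 6 hpf and remained under static exposure at 28C until 120 hpf, with death noted as a present/absent call.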

A short description of test [14]: Tanguay_ZF_120hpf_YSE_legacy: (Legacy) Oregon State University Tanguay Lab 120 Hour Post-fertilization zebrafish Assay for Yolk Sac Edema (AID 2283634).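 As to AC50: actives raise the incidence of yolk sac edema above the DMSO baseline.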 The gist of the method:
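Readout: presence or absence of yolk sac edema at 120 hpf, fitted upward against DMSO controls. Exposure ran statically from 6 hpf in dechorionated embryos kept at 28C.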

Test [15] is described as follows: Tanguay_ZF_120hpf_AXIS_legacy: (Legacy) Oregon State University Tanguay Lab 120 Hour Post-fertilization zebrafish Assay for Body Axis Malformation (AID 2283635). The method, boiled down: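 Static 6–120 hpf chemical exposure of dechorionated wild-type 5D zebrafish, one per well at 28C; morphology endpoint scored binary at 120 hpf relative to DMSO control.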
The nature of test [16]: Tanguay_ZF_120hpf_SNOU_legacy: (Legacy) Oregon State University Tanguay Lab 120 Hour Post-fertilization zebrafish Assay for Snout Malformation (AID 2283637). The method, boiled down: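 Dechorionated tropical 5D wild-type zebrafish embryos exposed statically from 6 to 120 hpf at 28C, one per well, in 0.64% DMSO. Snout malformation scored as present/absent by brightfield at 120 hpf; dead embryos not scored.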

Test [17] can be described thus: Tanguay_ZF_120hpf_OTIC_legacy: (Legacy) Oregon State University Tanguay Lab 120 Hour Post-fertilization zebrafish Assay for Otic Vesicle Malformation (AID 2283639). The gist of the method: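 Tropical 5D wild-type zebrafish embryos were exposed statically in sealed, foil-covered plates at 28C until 120 hpf, with 0.64% (vol/vol) DMSO final. Otic vesicle malformation was scored present/absent by brightfield microscopy, with DMSO as baseline.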

A short description of test [18]: Tanguay_ZF_120hpf_PE_legacy: (Legacy) Oregon State University Tanguay Lab 120 Hour Post-fertilization zebrafish Assay for Pericardial Edema (AID 2283640).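 As to AC50: potency for increased incidence of pericardial edema versus DMSO baseline.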 The gist of the method:
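Read-out is the presence or absence of pericardial edema at 120 hpf under brightfield, with gain of signal fitted against DMSO controls. Larvae (5D wild-type) were statically exposed at 28C with 0.64% final DMSO.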

A short description of test [19]: Tanguay_ZF_120hpf_EYE_legacy: (Legacy) Oregon State University Tanguay Lab 120 Hour Post-fertilization zebrafish Assay for Eye Malformation (AID 2283636).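 Also: binary presence or absence of eye malformation scored by brightfield in 120 hpf larvae.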 The gist of the method:
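Dechorionated Tropical 5D zebrafish embryos, one per well from 6 hpf, static exposure to 120 hpf at 28C, 0.64% DMSO. Eye malformation scored present/absent by brightfield; dead embryos not scored.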

Test [20] in a line: Tanguay_ZF_120hpf_JAW_legacy: (Legacy) Oregon State University Tanguay Lab 120 Hour Post-fertilization zebrafish Assay for Jaw Malformation (AID 2283638).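 As to AC50: active means more embryos with jaw malformation than DMSO controls.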 The method, boiled down:
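Static waterborne exposure of dechorionated wild-type (Tropical 5D) zebrafish from 6 to 120 hpf at 28C, 0.64% DMSO vehicle; 5uM trimethyltin chloride served as positive control. Jaw morphology recorded as binary at 120 hpf.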

Chain of Cellular tumor antigen p53 (Homo sapiens) (P04637 whole entry, looked up): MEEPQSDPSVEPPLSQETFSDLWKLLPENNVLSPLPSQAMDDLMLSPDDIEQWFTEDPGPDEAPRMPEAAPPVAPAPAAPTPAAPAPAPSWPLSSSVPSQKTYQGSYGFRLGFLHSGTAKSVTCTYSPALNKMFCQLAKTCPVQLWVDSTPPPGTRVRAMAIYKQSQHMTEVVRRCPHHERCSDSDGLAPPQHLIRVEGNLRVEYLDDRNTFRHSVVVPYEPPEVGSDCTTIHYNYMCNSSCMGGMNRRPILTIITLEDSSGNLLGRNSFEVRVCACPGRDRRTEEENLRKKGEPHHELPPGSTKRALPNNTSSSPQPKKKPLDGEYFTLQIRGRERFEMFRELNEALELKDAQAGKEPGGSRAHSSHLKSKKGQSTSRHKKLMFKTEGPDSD

As for `CN(C)C(=O)Nc1ccc(Cl)c(Cl)c1`, the call in [1], in test [3], in [4], in test [5], in test [6] and in test [7] was inactive. Also, the result in test [8], in [9], in test [10], in [11], in [12] and in test [13] was inactive. The outcome in [14], in test [15], in test [16], in [17] and in test [18] was inactive. The AC50 in [2] was 21.7 µM (active).
For `CCOC(=O)c1ccc(O)cc1`, the result in test [1], in test [2], in test [3], in [4], in [5] and in test [6] was inactive. Moreover, the result in [7], in [8], in test [9], in [10], in test [12] and in test [13] was inactive. Further, the molecule was called inactive in test [14], in [15], in test [19], in test [20] and in [18]. Besides, in test [16], the AC50 was 24.5 µM (active).
`N#CSCSc1nc2ccccc2s1`: the result in test [1], in test [2], in test [4], in test [14], in [15] and in test [19] was inactive. In addition, the molecule was classed as inactive in [16], in test [20], in test [17] and in [18]. In addition, the figures for the AC50 in test [3] and in test [13] were 75 µM (active) and 0.539 µM (active), respectively.
Consider `O=C(Nc1ccc([N+](=O)[O-])cc1Cl)c1cc(Cl)ccc1O`, for which the AC50 is 3.63 µM (active) in test [1]; 1.97 µM (active) in [2]; 4.38 µM (active) in test [3]; 129 nM (active) and 152 nM (active) in [5]; 234 nM (active) and 140 nM (active) in test [6]; 159 nM (active) and 156 nM (active) in [7]. For the same molecule, the AC50 is 299 nM (active) and 230 nM (active) in [8]; 235 nM (active) and 92 nM (active) in test [9]; 315 nM (active) and 320 nM (active) in test [10]; 0.174 µM (active) in test [11]; 0.317 µM (active) in test [12]. For the same molecule, the outcome in [11], in [12], in [13], in test [14], in [15] and in test [19] was inactive. The molecule was classed as inactive in [16], in [20], in test [17] and in [18].
Regarding `c1ccc(Nc2ccccc2)cc1`, the molecule was classed as inactive in test [1], in [2], in [3], in [4], in [5] and in test [6]. Also, the result in [7], in test [9], in test [10], in test [11], in [12] and in [15] was inactive. For the same molecule, the AC50 was 26.2 µM (active) in test [13]; 12.2 µM (active) in test [14]; 36.6 µM (active) in test [16]; 20.7 µM (active) in [20]; 36.1 µM (active) in test [18].
As to `CCN(Cc1c(F)cccc1Cl)c1c([N+](=O)[O-])cc(C(F)(F)F)cc1[N+](=O)[O-]`, the call in test [1], in test [2], in test [3], in test [4], in test [5] and in [6] was inactive. In addition, the outcome in test [7], in test [8], in test [10], in [11], in [12] and in [13] was inactive. Further, the outcome in [14], in test [15], in test [19], in test [16], in test [20] and in test [17] was inactive. The call in [18] was inactive. In addition, the AC50 in test [9] is 26.3 µM (active).

What is called AC50 is the midpoint of the concentration-response curve, whichever way the signal moves.

(Values after PubChem BioAssay (EPA / NIEHS).)
